Experimental data: PubChem BioAssay AID624351 (Southern Research Specialized Biocontainment Screening …, 2012)
Out of some 2,400 compounds screened, about 1,400 (58%) were called active. The set was probably picked from earlier hits. The list shows a part of the results. Values without a mark were called inactive.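 How the source made its calls: active means inhibition of 30% or more at any tested dose; inconclusive means primary hits over the limit that were never retested; inactive means the rest.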

Assay: coupled detection enzyme interference, dose response, artefact control for MgcRacGAP inhibitor project, biochemical, coupled enzyme counter-screen (AID 624351);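 further: signal is the ADP detection kit reading of free GDP without any GAP enzyme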;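 on inhibition: 0% = median positive control wells and 100% = median negative control wells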
Details: ADP Hunter coupled enzyme counter-screen, fluorescence, no MgcRacGAP; series mostly up to 80 µM; inhibition: at the top concentration

For `COCCCn1c(=S)[nH]c2sc3c(c2c1=O)CCCC3`, which IC50 is on record?
Its IC50 is 30.9 µM (active).

With `Oc1ccc(/C=N/N=C/c2ccc(O)cc2)cc1` as the molecule, how does the IC50 read?
The IC50 was 84 µM (active).

For `O=c1c2ccccc2sn1-c1ccccc1F`, which “inhibition” value is on record?
The value was 25.3%.

Which “inhibition” value does the source give for `COc1ccc(CN2CCN(c3ccccn3)CC2)c(OC)c1C` here?
Its value is 5.26%.

Which IC50 does the source give for `O=C(O)CCCn1c(=S)[nH]c2c(sc3ccc([N+](=O)[O-])cc32)c1=O` here?
Its IC50 is 30.5 µM (active).

For `CC(=O)OCCNc1cc(N2CCN(C)CC2)c2noc3c2c1C(=O)c1ccccc1-3`, which “inhibition” value is on record?
The value was -4.34% [at 10 µM].

With `CCN(CC)CCC(=O)N1C/C(=C/c2ccccc2)C(=O)/C(=C\c2ccccc2)C1` as the molecule, how does the “inhibition” value read?
Its value is -0.82%.

For `CC[n+]1c(/C=C2\Sc3ccccc3N2C)ccc2cccc(C)c21`, which “inhibition” value is on record?
The value was 10%.

With `Cn1c(-c2ccccc2)cnc1NCc1ccc(-c2ccccc2)cc1` as the molecule, how does the “inhibition” value read?
The value was 25.8%.

For `O=C(CCCC(=O)c1ccccc1)Nc1ccc(O)cc1`, which IC50 is on record?
Its IC50 is 18.2 µM (active).

Which “inhibition” value does the source give for `COc1cc(CN2CCN(C(=O)c3cccc4ccccc34)CC2)cc(OC)c1OC` here?
The value was 10.6%.

For `COc1ccc(C(C#N)=C2C=CC(=NO)C=C2)cc1`, which IC50 is on record?
Its IC50 is 57.4 µM (active).

For `COC(=O)c1ccc2c(c1)C(C)(C)C(/C=C/c1ccc(OC)c(OC)c1OC)=[N+]2C`, which “inhibition” value is on record?
The value was -4.4%.

Which IC50 does the source give for `Cc1nonc1C(=O)N/N=C/c1ccc(O)cc1O` here?
The IC50 was 72 µM (active).

With `N#Cc1ccc(OCC(=O)Nc2ccc(N3CCCC3)cc2)cc1` as the molecule, how does the “inhibition” value read?
The value was 17.9%.

Which “inhibition” value does the source give for `CCN(Cc1ccccc1)C(c1ccc(C)cc1)c1nnnn1C(C)(C)CC` (centres undefined) here?
The value was 1.68%.

Which “inhibition” value does the source give for `CCN(c1ccccc1)S(=O)(=O)c1ccc(OC)c(NC(=O)CNCCc2ccccc2)c1` here?
Its value is 8.56%.

With `COc1cccc(CN2CCC(C(=O)N3CCC(C)CC3)CC2)c1` as the molecule, how does the “inhibition” value read?
Its value is 16.9%.

With `N/C(=N\N=C\c1ccc(O)cc1)c1nonc1N` as the molecule, how does the IC50 read?
The IC50 was 31.1 µM (active).

With `COc1ccc(CN2CCN(Cc3ccc(C(F)(F)F)cc3)CC2)cc1` as the molecule, how does the “inhibition” value read?
The value was 23.6%.

For `O=c1c2cc(F)ccc2sn1-c1ccccc1Cl`, which “inhibition” value is on record?
Its value is 29.1%.

Which IC50 does the source give for `COc1nc(Nc2ccc(O)cc2)nc(OC(C(F)(F)F)C(F)(F)F)n1` here?
The IC50 was 39 µM (active).

For `COc1ccccc1-n1c(=O)c2c3c(sc2n2c(=S)[nH]nc12)CCC3`, which IC50 is on record?
Its IC50 is 44.9 µM (active).

Which “inhibition” value does the source give for `CCCSC1=N/C(=C\C=C\c2ccco2)C(=O)S1` here?
Its value is -4.75%.

Which IC50 does the source give for `COc1cc(/C=N\NC(=O)c2c(C)nc3cc(C)ccn23)ccc1O` here?
Its IC50 is 50.4 µM (active).

With `Oc1ccc(Br)cc1C=Nc1ccc2c3c(cccc13)CC2` as the molecule, how does the IC50 read?
The IC50 was 79.9 µM (active).

Which “inhibition” value does the source give for `COc1cccc2c1C(=O)c1c(O)c3c(c(O)c1C2=O)CC(O)(C(C)=NNC(=O)c1ccc(Cl)c(Cl)c1)CC3OC1CC(N)C(O)C(C)O1` (centres undefined) here?
Its value is 3.28%.

With `CS(=O)(=O)c1ccc2c(c1)sc1nc(=O)c(/C=C3/C=CC(=O)C(O)=C3)c(N)n12` as the molecule, how does the IC50 read?
Its IC50 is 60.1 µM (active).

With `Oc1ccc(N=Nc2ccccc2)cc1` as the molecule, how does the IC50 read?
The IC50 was 78.2 µM (active).

For `COc1cc(/C=C2/C(=O)ON=C2c2ccccc2)ccc1O`, which “inhibition” value is on record?
The value was 22.2%.

With `Cc1cc(C)cc(-n2c3nc4ccccc4nc3c3c(=O)n(Cc4ccco4)cnc32)c1` as the molecule, how does the “inhibition” value read?
The value was -1.1%.

Which IC50 does the source give for `Oc1ccc(/C=N/Nc2ccnc3cc(Cl)ccc23)cc1O` here?
The IC50 was 40.3 µM (active).

For `Cc1cccc(C=Nc2ccc3c4c(cccc24)CC3)c1O`, which IC50 is on record?
The IC50 was 32.6 µM (active).

For `COC1=C(Br)C(=O)c2nc(C)ccc2C1=O`, which “inhibition” value is on record?
Its value is -0.53%.

With `CCc1nn(C(C)C(=O)N2CCN(c3ccc(OC)cc3)CC2)c(=O)c2cc3occc3n12` (centres undefined) as the molecule, how does the “inhibition” value read?
The value was 29.3%.

Which IC50 does the source give for `COc1ccc(C=Nc2ccc3[nH]ncc3c2)c(O)c1` here?
Its IC50 is 38.4 µM (active).

With `COCCNC(=O)CN(C(=O)Cn1nnc2ccccc21)c1ccc(C)cc1` as the molecule, how does the “inhibition” value read?
Its value is 5.89%.

For `O=C1CSC(=S)N1Nc1ccccc1`, which IC50 is on record?
Its IC50 is 68 µM (active).

For `Cc1cc(OCc2nc3ccccc3s2)ccc1N`, which IC50 is on record?
Its IC50 is 63.7 µM (active).

With `c1cc2c(cc1CNc1ccc(N3CCOCC3)cc1)OCO2` as the molecule, how does the IC50 read?
The IC50 was 4.31 µM (active).

For `COc1cc(/C=C2\SC(=S)N(NC(=O)c3cccc(O)c3)C2=O)ccc1O`, which IC50 is on record?
The IC50 was 67.5 µM (active).

For `O=C(C[n+]1ccccc1)N/N=C/c1ccc(O)cc1`, which IC50 is on record?
Its IC50 is 81.2 µM (active).

Which “inhibition” value does the source give for `CCCN1C(=O)S/C(=C/c2ccc(N3CCOCC3)o2)C1=O` here?
The value was 28.1%.

With `CSC1=NN(c2ccccc2)CN(c2ccccc2)N1C` as the molecule, how does the IC50 read?
The IC50 was 72.1 µM (active).

For `CC(=O)C1=C(S(=O)(=O)c2ccc(C)cc2)CS(=O)(=O)C1`, which “inhibition” value is on record?
The value was 6.22%.

With `COc1ccc(-n2cccc2/C=C/[N+](=O)[O-])cc1` as the molecule, how does the “inhibition” value read?
The value was -5.41%.

For `C=CCc1cccc(Cl)c1OCCCNC1CCCC1`, which “inhibition” value is on record?
Its value is 8.95%.

For `COc1cc(/C=N/NC(=O)Cn2nnc3ccccc32)ccc1O`, which IC50 is on record?
The IC50 was 20.7 µM (active).

Which “inhibition” value does the source give for `C=CCSC1=N/C(=C\C=C\c2ccco2)C(=O)S1` here?
The value was -7.09%.

For `Oc1ccc(Nc2ccnc3cc(Cl)ccc23)cc1`, which IC50 is on record?
Its IC50 is 26.3 µM (active).

With `Cc1cc(NC(=O)CN2CCC(C)CC2)no1` as the molecule, how does the “inhibition” value read?
Its value is 14.8%.

With `COc1cc(/C=N/Nc2nc(C)cc(C)n2)ccc1O` as the molecule, how does the IC50 read?
The IC50 was 60.7 µM (active).

For `CCOC(=O)COc1ccc2c(c1)C(=O)CC1(CCCCC1)O2`, which “inhibition” value is on record?
Its value is 4.34%.

With `CCCc1cc(=S)n2c([nH]c3ccccc32)c1C#N` as the molecule, how does the IC50 read?
The IC50 was 57.3 µM (active).
